# Measured values reported in PubChem BioAssay.
# Activity calls are given as the source filed them. Unless noted, no rule for the calls is given here.
# Assays:
# [1] = resazurin metabolic signal in HepG2 cells – cell-based, resazurin fluorescence, 24 h, PK04 Diversity Set, profiling panel (AID 1172); conditions: HepG2 viability, higher = more signal; also: test concentration not given here
# [2] = budding yeast growth changes without added modifier – OD600, strain BY4716, 24 h, basal condition, primary screen (AID 1173); conditions: S. cerevisiae BY4716 growth, OD600, 24 h; higher = more signal, called active from +8 up or from −8 down
# [3] = viability profiling in MM1S myeloma cells – cell-based, resazurin fluorescence, basal, 24 h, PK04 Diversity Set, profiling panel (AID 1174); conditions: higher = more signal, called active from +8 up or from −8 down;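 also: MM1S multiple myeloma cell line; test concentration not given here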
# [4] = biological target: Dihydroorotate dehydrogenase (quinone), mitochondrial (Plasmodium falciparum (isolate 3D7)) (UniProt Q08210); test: inhibition of P. falciparum DHODH – biochemical, C-terminal His tag, absorbance 600 nm, primary screen (AID 1175); conditions: PfDHODH enzyme, DCIP absorbance 600 nm; higher = more signal, called active from +8 up or from −8 down;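 also: recombinant parasite enzyme with a five histidine tag at its C terminus; test concentration not given here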
# [5] = inhibition of PAO1 biofilm formation – strain PAO1, LB-PBS medium, absorbance 600 nm, primary screen (AID 1176); also: test concentration not given here; conditions: P. aeruginosa PAO1 growth/biofilm, A600, 12 h; higher = more signal
# [6] = growth modulation of vineyard yeast isolate – strain RM11-1a, OD600, basal, 24 h, primary screen (AID 1177);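 also: cultures grown under basal conditions with no added stressor; test concentration not given here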; conditions: S. cerevisiae RM11-1a growth, OD600, 24 h; higher = more signal, called active from +8 up or from −8 down
# [7] = growth of efflux-deficient E. coli DRC39 – strain DRC39, OD650, 24 h, E. coli filamentation inducers, primary screen (AID 1178);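 also: growth measured as culture turbidity by optical density at 650 nm; test concentration not given here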; conditions: E. coli DRC39 acrAB, higher = more signal, called active from +8 up or from −8 down
# [8] = growth of efflux-deficient E. coli DRC39 – strain DRC39, OD650, 48 h, E. coli filamentation inducers, primary screen (AID 1179);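 also: screen aims at cell division blockers that make cells filament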; conditions: E. coli DRC39 delta-acrAB growth, higher = more signal, called active from +8 up or from −8 down
# [9] = viability profiling in RPMI8226 myeloma cells – cell-based, resazurin fluorescence, basal, 24 h, PK04 Diversity Set, profiling panel (AID 1180); conditions: higher = more signal;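 also: RPMI8826 multiple myeloma cell line at 5000 cells per well; test concentration not given here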
# [10] = biological target: E3 ubiquitin-protein ligase XIAP (Homo sapiens) (UniProt P98170); test: small molecules binding XIAP protein – biophysical, small-molecule microarray, fluorescence 635 nm, primary screen (AID 1181); conditions: higher = more signal;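 also: score merges 667 nm emission and signal to noise over triplicate slides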
# E3 ubiquitin-protein ligase XIAP (Homo sapiens), sequence (P98170 whole entry, looked up): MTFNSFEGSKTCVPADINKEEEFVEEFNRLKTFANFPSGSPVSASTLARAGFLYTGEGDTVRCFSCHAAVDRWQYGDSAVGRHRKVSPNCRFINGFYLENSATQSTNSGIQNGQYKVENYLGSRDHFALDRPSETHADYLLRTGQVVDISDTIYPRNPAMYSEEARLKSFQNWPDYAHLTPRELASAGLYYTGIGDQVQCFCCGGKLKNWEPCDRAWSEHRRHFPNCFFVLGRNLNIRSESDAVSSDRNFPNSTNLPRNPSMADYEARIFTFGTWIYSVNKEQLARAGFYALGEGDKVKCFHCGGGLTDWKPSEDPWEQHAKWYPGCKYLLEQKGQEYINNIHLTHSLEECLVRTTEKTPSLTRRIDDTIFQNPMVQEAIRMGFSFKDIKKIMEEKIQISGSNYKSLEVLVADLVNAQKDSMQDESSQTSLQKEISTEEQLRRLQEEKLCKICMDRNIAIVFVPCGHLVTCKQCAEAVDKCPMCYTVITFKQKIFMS
# Dihydroorotate dehydrogenase (quinone), mitochondrial (Plasmodium falciparum (isolate 3D7)), sequence (Q08210 whole entry, looked up): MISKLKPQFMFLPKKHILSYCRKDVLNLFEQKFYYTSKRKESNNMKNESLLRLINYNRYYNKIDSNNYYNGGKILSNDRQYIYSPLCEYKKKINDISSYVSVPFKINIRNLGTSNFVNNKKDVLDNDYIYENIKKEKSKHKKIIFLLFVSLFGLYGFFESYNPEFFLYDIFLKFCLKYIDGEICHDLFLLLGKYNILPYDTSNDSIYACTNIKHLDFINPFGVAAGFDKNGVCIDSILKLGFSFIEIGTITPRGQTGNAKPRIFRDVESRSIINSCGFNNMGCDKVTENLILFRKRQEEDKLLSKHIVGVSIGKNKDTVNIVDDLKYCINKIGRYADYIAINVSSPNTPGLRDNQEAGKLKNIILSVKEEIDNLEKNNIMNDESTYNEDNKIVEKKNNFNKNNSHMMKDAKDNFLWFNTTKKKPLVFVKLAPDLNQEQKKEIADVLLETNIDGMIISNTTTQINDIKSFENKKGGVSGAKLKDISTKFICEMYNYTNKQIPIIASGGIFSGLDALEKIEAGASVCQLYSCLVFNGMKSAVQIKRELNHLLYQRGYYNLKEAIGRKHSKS
SMILES,z-score [1],z-score [2],z-score [3],composite z-score [4],z-score [5],z-score [6],z-score [7],z-score [8],z-score [9],composite z-score [10]
CCOC(=O)[C@H](CC(C)C)NC(=O)CCC1CC(OC(=O)NCc2cccc3ccccc23)CC2(CCCC(COC(=O)NCc3cccc(C(F)(F)F)c3)O2)O1 (stereo not given in full),-0.189,-0.31 (inactive),0.0223 (inactive),-0.161 (inactive),0.687 (inactive),0.388 (inactive),0.939 (inactive),1.08 (inactive),0.639,-0.206
CO[C@@H]1COC(=O)[C@@H]2CCCN2C(=O)[C@@H](C)COC(=O)CC=C[C@H]1C,1.09,0.755 (inactive),0.468 (inactive),-0.385 (inactive),-0.749 (inactive),0.0994 (inactive),0.207 (inactive),-0.179 (inactive),0.189,-0.273
CCOC(=O)CCN1C(=O)[C@H]2[C@H]3[C@H](O)[C@H](O)CC(=NNC(=O)OCc4ccccc4)[C@@H]3CC[C@H]2C1=O,-0.921,0.192 (inactive),-0.931 (inactive),0.203 (inactive),-0.331 (inactive),0.116 (inactive),0.655 (inactive),0.84 (inactive),-0.663,0.154
CCOC(=O)[C@H](CC(C)C)NC(=O)CCC1CC(OC(=O)NCc2cccc3ccccc23)CC2(CCCC(COC(=O)NCCCN3CCCC3=O)O2)O1 (stereo not given in full),0.281,-0.761 (inactive),0.826 (inactive),0.0067 (inactive),-0.47 (inactive),0.209 (inactive),-0.134 (inactive),0.323 (inactive),-0.241,-0.104
O=C1CCCC=C1C(O)CCOC(c1ccccc1)(c1ccccc1)c1ccccc1 (stereo not given),0.0714,-0.529 (inactive),0.0795 (inactive),0.466 (inactive),0.368 (inactive),1.25 (inactive),0.0368 (inactive),-0.356 (inactive),-0.193,0.412
CC(C)CON=C1C[C@@H](O)[C@@H](O)[C@@H]2[C@@H]3C(=O)N(C4CCCCC4)C(=O)[C@@H]3CC[C@@H]12,-0.577,-4.72 (inactive),0.119 (inactive),-0.508 (inactive),-0.294 (inactive),0.523 (inactive),-0.3 (inactive),-1.17 (inactive),-0.0596,0.0159
COC(=O)CC=C[C@@H](C)[C@@H](C=NOC(C)CN1CCCc2nc(C)c(C)cc21)OC (stereo not given in full),-0.412,0.0692 (inactive),0.141 (inactive),-0.781 (inactive),-0.537 (inactive),-0.151 (inactive),-0.222 (inactive),-0.0403 (inactive),-1.26,0.137
CCCNC(=O)OC[C@H]1O[C@H](c2ccccc2)C=C[C@@H]1Oc1ccc(OC)cc1,-0.889,-1.88 (inactive),-1.06 (inactive),0.152 (inactive),-0.115 (inactive),-0.0966 (inactive),0.507 (inactive),0.342 (inactive),-0.35,-0.0629
CON=CC[C@@H]1C=C[C@H](OC(C)=O)[C@@H](COC(C)=O)O1,-0.144,-0.0768 (inactive),0.0181 (inactive),-1.1 (inactive),-0.0903 (inactive),0.964 (inactive),0.736 (inactive),-1.17 (inactive),-0.143,0.502
O=C1[C@H]2[C@H]3[C@H](O)[C@H](O)CC(=NOCc4ccccc4)[C@@H]3CC[C@H]2C(=O)N1C[C@@H]1CCCO1,0.0577,-0.321 (inactive),0.161 (inactive),-0.0256 (inactive),0.611 (inactive),-0.447 (inactive),-0.242 (inactive),0.403 (inactive),0.278,-0.211
COc1ccc(C#C[C@@H]2C=C[C@H](OC(C)=O)[C@@H](COC(C)=O)O2)cc1,0.0002,-1.59 (inactive),-2.77 (inactive),-0.531 (inactive),0.0372 (inactive),-0.939 (inactive),0.746 (inactive),0.348 (inactive),-1.49,-0.0801
CO[C@H]1COC(=O)CC=C[C@H](C)[C@@H](OC)COC(=O)[C@@H](C)NC(=O)CC=C[C@@H]1C,0.789,-0.774 (inactive),1.01 (inactive),-0.355 (inactive),-0.491 (inactive),-0.937 (inactive),0.0013 (inactive),-0.597 (inactive),0.808,-0.244
CCOC(=O)[C@H](Cc1ccccc1)NC(=O)CCC1CC(OC(=O)NCc2cccc3ccccc23)CC2(CCCC(COC(=O)NCCC(C)C)O2)O1 (stereo not given in full),1.15,-1.07 (inactive),1.3 (inactive),-0.619 (inactive),0.238 (inactive),-0.886 (inactive),-0.427 (inactive),0.319 (inactive),1.82,0.0867
C=CC[C@@H]1C=C[C@H](ON=C[C@@H](C)[C@H](OCc2ccccc2)C(C)C)[C@@H](CO)O1,0.0253,-5.6 (inactive),-0.865 (inactive),-0.408 (inactive),0.241 (inactive),-0.62 (inactive),-0.295 (inactive),-0.238 (inactive),-0.183,-0.138
COC(=O)CC=C[C@@H](C)[C@@H](C=NO[C@H](C)c1cn([C@H](CO)Cc2ccccc2)nn1)NS(=O)(=O)c1ccc(C)cc1,-0.891,-1.17 (inactive),-0.81 (inactive),0.0463 (inactive),0.0282 (inactive),-0.476 (inactive),0.0146 (inactive),-0.0853 (inactive),0.108,-0.206
CC(C)=CCCC(C)=CCON=C1C[C@@H](O)[C@@H](O)[C@@H]2[C@@H]3C(=O)N(C(C)(C)C)C(=O)[C@@H]3CC[C@@H]12,-0.976,-0.0139 (inactive),0.408 (inactive),0.661 (inactive),1.23 (inactive),-0.0348 (inactive),-0.106 (inactive),-1.26 (inactive),-0.11,-0.172
O=C1OCCC=C1C(O)CCc1ccccc1 (stereo not given),0.0362,-0.567 (inactive),-0.649 (inactive),-0.0757 (inactive),-0.564 (inactive),-0.415 (inactive),0.258 (inactive),0.137 (inactive),-0.573,-0.202
CC(C)=CCCC(C)=CCON=C1C[C@@H](O)[C@@H](O)[C@@H]2[C@@H]3C(=O)N(c4ccc(F)cc4F)C(=O)[C@@H]3CC[C@@H]12,0.387,-1.38 (inactive),0.77 (inactive),0.263 (inactive),0.519 (inactive),0.225 (inactive),0.781 (inactive),0.345 (inactive),0.75,-0.336
C[C@@H]1C=CCC(=O)OC[C@H]2O[C@@H](C=C[C@@H]2O)[C@H](C)C=CCC(=O)OC1,-0.444,-1.03 (inactive),0.324 (inactive),-0.793 (inactive),0.565 (inactive),-2.26 (inactive),0.577 (inactive),0.205 (inactive),-0.667,-0.0826
COC(=O)[C@H](C)NC(=O)CCC1CC(OC(=O)NCc2ccc3c(c2)OCO3)CC2(CCCC(COC(=O)NCC3CCCCC3)O2)O1 (stereo not given in full),0.635,0.415 (inactive),0.138 (inactive),0.981 (inactive),-0.388 (inactive),1.13 (inactive),0.49 (inactive),0.139 (inactive),-0.119,0.104
CON=Cc1ccc(C(=O)N2[C@H](c3ccc(C)cc3)[C@@H](C)CC[C@H]2C(=O)OC)cc1,0.259,-2.35 (inactive),0.37 (inactive),0.442 (inactive),-0.066 (inactive),-0.308 (inactive),0.743 (inactive),0.0138 (inactive),0.589,-0.0559
CCCCC#C[C@@H]1C=C[C@H](Oc2ccc(C(=O)OC)cc2)[C@@H](COC(=O)OCC)O1,0.257,-4.46 (inactive),-1.6 (inactive),-0.189 (inactive),0.472 (inactive),-0.37 (inactive),-0.301 (inactive),-0.0901 (inactive),-1.08,-0.194
CC(CCN1CCCCc2nc(C)c(C)cc21)=NOC[C@@H](C)[C@H](OCc1ccccc1)C(C)C,-0.345,-2.36 (inactive),-0.13 (inactive),-1.46 (inactive),0.147 (inactive),-2.61 (inactive),-1.22 (inactive),0.0039 (inactive),0.0342,0.0153
CO[C@@H]1COC(=O)[C@H](CCSC)NC(=O)CC=C[C@@H](C)COC(=O)[C@H](C)NC(=O)CC=C[C@H]1C,0.356,-1.15 (inactive),0.457 (inactive),0.262 (inactive),-0.838 (inactive),-0.224 (inactive),0.916 (inactive),0.577 (inactive),0.693,-0.324
